Bioassay records deposited in PubChem by National Center for Advancing Translational Sciences (NCATS).
An excerpt weighted towards active compounds, which were near 12% of everything screened.
JMJD2A Tudor inh: blocks the human JMJD2A Tudor domain; O75164; AlphaScreen JMJD2A-Tudor / H3K4me3 peptide binding; Potency, µM (series often up to 114 µM), without a hit: top-dose activity change, negative = inhibition, usual class: inhibitors; actives 4.4% (n = 390,000); further: on the % scale 0 is the no-effect control and ±100 the full control effect; nearly all actives have a fitted effect of over 50% in size
BAZ2B block: inhibitors of human BAZ2B bromodomain. AID 504333. AlphaScreen BAZ2B-H3K14Ac peptide displacement. actives 4.4% (n = 360,000). Potency, µM (top dose mostly 114 µM), for inactives: top-dose activity change, negative = inhibition, actives largely listed as inhibitors; further: on the % scale 0 is the no-effect control and ±100 the full control effect; nearly all actives have a fitted effect of over 60% in size
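Inhibition is scored as reduced AlphaScreen emission. The BAZ2B/b-H3(5-23)K14Ac complex (50 nM each) in PBS pH 7.4, 0.01% Tween-20 meets compound (up to 110 uM) for 30 min at RT before bead addition.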
HP1b binding inh: HP1-beta chromodomain-methylated histone interaction inhibition; P83916; AlphaScreen HP1-beta / biotin-H3K9me3 peptide binding; Potency, µM (titrated, usually from 114 µM), for inactives: at the top dose activity change, negative = inhibition, most hits filed as inhibitors; actives 0.56% (n = 390,000); further: nearly all actives have a fitted effect of over 70% in size
Target sequence (P83916 whole entry, looked up): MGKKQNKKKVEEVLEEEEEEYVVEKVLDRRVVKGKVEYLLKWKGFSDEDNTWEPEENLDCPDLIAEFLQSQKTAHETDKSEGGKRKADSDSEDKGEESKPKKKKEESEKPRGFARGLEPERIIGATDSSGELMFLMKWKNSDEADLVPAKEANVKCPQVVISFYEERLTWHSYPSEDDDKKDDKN
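AlphaScreen: HP1-beta (50 nM) preformed 30 min with biotin-H3(1-18)K9me3 peptide (50 nM) in PBS pH 7.4, 0.01% Tween-20. Compound added for 30 min at RT, then streptavidin donor/nickel chelate acceptor beads (10 ug/mL) for 30 min.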
G9a block: inhibitors of human histone lysine methyltransferase G9a | AID 504332 | Potency, µM (doses to about 102 µM), without a hit: at the top dose activity, negative = inhibition, most hits filed as inhibitors | Q96KQ7 | actives 8.8% (n = 350,000) | G9a H3K9 monomethylation, AlphaScreen, 2 h; further: on the % scale 0 is the no-effect control and ±100 the full control effect; nearly all actives have a fitted effect of over 75% in size
Target sequence (Q96KQ7 913-1193 limits assumed): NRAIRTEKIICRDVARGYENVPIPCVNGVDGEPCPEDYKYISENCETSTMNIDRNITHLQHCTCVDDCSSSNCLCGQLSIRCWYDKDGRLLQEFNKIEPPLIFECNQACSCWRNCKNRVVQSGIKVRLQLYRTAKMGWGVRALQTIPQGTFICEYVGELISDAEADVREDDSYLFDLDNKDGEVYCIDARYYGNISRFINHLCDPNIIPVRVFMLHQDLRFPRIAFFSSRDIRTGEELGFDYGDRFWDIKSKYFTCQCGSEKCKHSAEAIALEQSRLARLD
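G9a (20 nM) was preincubated 15 min with compound, then reacted 2 h at room temperature with 500 nM biotin-H3K9 peptide and 20 µM SAM. Monomethyl-H3K9 detected by AlphaScreen using anti-H3K9me1 antibody.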
Sfp PPTase inh: blocks B. subtilis Sfp PPTase activity. Biochemical Sfp PPTase activity, qHTS. Potency, µM, without a hit: largest response in the series, negative = inhibition, hits mostly inhibitors. AID 1490. actives 3.5% (n = 310,000). Q9F4F7;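 further: the enzyme is Sfp with the accession as filed and its product quenches rhodamine fluorescence; 0% = enzyme reaction without inhibitor and -100% = no enzyme wells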
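With Hepes-Na pH 7.6 buffer containing 10 mM MgCl2, Sfp (15 nM) modified BHQ-2-YbbR (12.5 uM) using rhodamine-CoA (5 uM). Two reads 30 minutes apart at 525/598 nm yielded each well's rate.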
PLK1 PBD block: inhibitors of human PLK1 polo-box domain binding; AID 720504; actives 2.8% (n = 360,000); P53350; Potency, µM, for inactives: max response, negative = inhibition, actives largely listed as inhibitors; Plk1 PBD binding of FITC phosphopeptide, fluorescence polarization; further: series mostly up to about 57 µM; on the % scale 0 is the no-effect control and ±100 the full control effect; nearly all actives have a fitted effect of over 65% in size
* marks the source's active call; other numbers are inactive results; ? = inconclusive; . = no result given; [ ] = another dose, or the depositor's remark. The call rests on the fitted dose curve; in most records, active means well fitted curve in the direction sought with a large enough effect; inconclusive means small, poorly fitted or top-dose-only effect, or another doubt; inactive means no such curve, though single readings can be large; an effect the other way counts as inactive or inconclusive. Potency means the concentration at half of the fitted maximal effect.

SMILES	JMJD2A Tudor inh	BAZ2B block	HP1b binding inh	G9a block	Sfp PPTase inh	PLK1 PBD block
COCCSc1ccccc1C(=O)Nc1ccc([N+](=O)[O-])cc1OC	-13%	-29%	17%	22µM*	16%	5%
COC(=O)c1cccc(Cn2c(Cl)c(/C=N/Nc3ccccc3C)sc2=O)c1	?	35µM*	-13%	10µM*	56µM*	-4%
COc1ccc(NC2CCCN(C(=O)c3cccc(N4CCNC4=O)c3)C2)cc1 (stereo not given)	-15%	-14%	11%	40µM*	15%	-2%
CSc1cccc2sc(NC(=O)C3=COCCO3)nc12	-7%	-3%	18%	-3%	.	4%
Clc1ccccc1C(c1ccccc1)(c1ccccc1)n1ccnc1	28µM*	22µM*	-16%	4%[59 µM]	-60%	-12%
Cc1ccnc(SCc2ccc([N+](=O)[O-])cc2)n1	-23%	-1%	20%	6%	16%	-1%
Cc1ccc([C@H]2C[C@@H](O)[C@H](n3cc(-c4ccc(F)cc4)nn3)CN2C(=O)c2cccs2)cc1	.	.	.	.	.	-5%
CCCn1c(=O)c2ccccc2n2c(SCC(=O)c3ccc(F)cc3)nnc12	.	12%	.	3%[2.33 µM]	-11%	.
O=C1CC(SCc2nc3ccccc3[nH]2)C(=O)N1c1cccc(Cl)c1 (stereo not given)	-22%	0%	32%	18µM*	-1%	-18%
Cc1ccc(NC(=O)COC(=O)c2sccc2C)cc1S(=O)(=O)N1CCOCC1	-10%	1%	43%	50µM*	20%	-5%
Cc1ccc(C)c(SCC(=O)Nc2cccc(S(=O)(=O)N3CCOCC3)c2)c1	-9%	-4%	30%	6%[0.501 µM]	.	?
Cc1oc(-c2ccccc2Cl)nc1CSc1nncn2c1cc1occc12	3%	-27%	33%	-1%[59 µM]	.	.
CSCCC(NC(=O)c1cc([N+](=O)[O-])ccc1Cl)C(=O)O (stereo not given)	-8%[57.1 µM]	13%	47%	79µM*	-3%	-7%
CCCCN1CCc2[nH]c(=S)[nH]c(=O)c2C1	25µM*	16%	-12%	35µM*	?	-3%
CC(C)(C)NC(=O)C(=O)NCCC1=CCCCC1	-31%[57.1 µM]	-7%	?	21%	-14%	21µM*
CC(C)C(=O)NN(C(=O)C(C)C)c1nc2ccccc2s1	-1%	-3%	28%	12%	22%	0%
COc1cccc(CNC(=O)c2cccn2-c2nnc(N3CCCC3)s2)c1	-3%	2%	20%	0%[59 µM]	.	.
COc1cccc(-c2oc3ccccc3c(=O)c2O)c1	.	.	.	.	-11%	.
COc1ccccc1CNC(=O)CCCNC(=O)Cn1cnc2sc(C)c(C)c2c1=O	-31%	3%	2%	-10%	3%	0%
COc1cccc(C(=O)Nc2cccc(OCc3cc(=O)n4cccc(C)c4n3)c2)c1	3%	6%	35%[57 µM]	-31%[59 µM]	.	.
Cc1ccc(NC(=S)N(CCN(C)C)Cc2cccs2)c(C)c1	-5%	-24%	-7%	40µM*	32µM*	8.4µM*
O=C(Cc1coc2cc3c(cc12)CCC3)OCc1cc(=O)n2c(n1)sc1ccccc12	?	50µM*	?	-35%[12.7 µM]	40µM*	-25%
CCOC(=O)C1CCN(S(=O)(=O)c2ccc3[nH]c(=O)c(=O)[nH]c3c2)CC1	-2%	-8%	16%	-2%	14%	-7%
CCOCCCn1c(SCC(=O)NCc2ccco2)nc2c(sc3ccccc32)c1=O	2%	0%	17%	-26%	22µM*	-3%
Cc1ccc(Nc2c(-c3ccccn3)nc3cc(C)ccn23)cc1	40µM*	16µM*	?	?	1%	-2%
SMILES	JMJD2A Tudor inh	BAZ2B block	HP1b binding inh	G9a block	Sfp PPTase inh	PLK1 PBD block
CCOC(=O)[C@]12CCCC=C1N(Cc1ccccc1)C(=O)[C@H](CC(=O)N1CCOCC1)C2	.	.	.	.	.	1%
COc1ccccc1CNc1nc2nc(C)c(Cl)c(C)n2n1	-7%	-4%	26%	-21%[59 µM]	.	.
CCOC(=O)C1CCCN(S(=O)(=O)c2cc3c(cc2C)NC(=O)CO3)C1 (stereo not given)	-20%	-22%	21%	-1%[59 µM]	.	.
O=C(N/N=C/C=C/c1ccco1)c1cnccn1	50µM*	14%	7%	45µM*	10µM*	-11%
CCCc1nnc2n1N=C(c1ccc([N+](=O)[O-])cc1)CS2	-9%	-27%	21%	71µM*	3%	0%
O=C(C1=NN[C@@H]2C(=O)N(c3cccc(F)c3)C(=O)[C@H]12)c1cnccn1	18µM*	45µM*	36%	20µM*	?	4%
CO[C@H]1COC(=O)[C@H]2CCCN2C(=O)C/C=C\[C@@H](C)[C@H](OC)COC(=O)[C@@H](OCc2ccccc2)/C=C\[C@@H]1C	.	.	.	.	4%	.
COc1ccc(CCN(C)CCCOc2ccc(S(=O)(=O)c3[nH]c4ccccc4c3C(C)C)cc2)cc1OC	.	.	.	.	40µM*	.
O=C(CCCN1C(=O)c2ccccc2C1=O)NC1=NCCS1	32µM*	-8%	24%	4%[59 µM]	-16%	-4%
O=c1cc(CSc2nnc(COc3ccc(Cl)cc3)o2)c2ccccc2[nH]1	9%	-2%	19%	-25%[12.7 µM]	18%	-2%
COc1cc(/C=N/NS(=O)(=O)c2ccc3ccccc3c2)ccc1OCc1ccc(C(=O)O)cc1	-20%	-25%	22%	50µM*	9%	-12%
CC[C@]12c3[nH]c4cc(-c5ccco5)ccc4c3CCN1C(=O)[C@@H](CC(=O)NCc1ccc(OC)c(OC)c1)C[C@@H]2C(=O)N1CCN(C(=O)C2CC2)CC1	-35%	.	-12%	.	.	-1%
O=C(CS(=O)(=O)Cc1ccccc1)Nc1nnc(C2CCCCC2)s1	-17%	-6%	16%	56µM*	-7%	-4%
CCCCN1Cc2c(nc3cc(-c4ccco4)[nH]n3c2=O)C1=O	-17%	?	57%	?	10µM*	-11%
COC(=O)c1sc(=S)sc1C(=O)OC	?	-38%	?	28µM*	-26%	-22%
CCCOc1ccc(CN(C(=O)c2cc(=O)c3ccc(C)cc3o2)C2CCS(=O)(=O)C2)cc1 (stereo not given)	-26%	-23%	2%	-45%[59 µM]	.	.
O=C(NNS(=O)(=O)c1ccccc1F)c1ccccc1-n1cccc1	-12%	-28%	25%	-29%	9%	-1%
Nc1ccc2nc(CCCCc3nc4ccccc4[nH]3)[nH]c2c1	?	?	2%	35µM*	-6%	2%
S=C(NCC1CCCO1)N1CCN(c2nc(-c3ccccc3)cs2)CC1 (stereo not given)	?	?	-1%	50µM*	6%	-10%
O=C(c1ccc(F)cc1F)N1CCN(c2ccccn2)CC1	-8%	-14%	18%	5%	15%	-17%
COc1ccc(-c2nc(S(=O)(=O)c3ccc(Cl)cc3)c(N3CCCCCC3)o2)cc1	56µM*	-33%	-20%	20µM*	.	.
CCOc1ccc(Nc2nc3cc(S(=O)(=O)N(CC)CC)ccc3o2)cc1	-17%	-27%	-53%	2.2µM*	8.9µM*	5.3µM*
COc1ccccc1N1CCN(/N=C/c2ccc(O)c(O)c2)CC1	22µM*	50µM*	28µM*	-120%[12.7 µM]	22µM*	-5%
